Experimental data from PubChem BioAssay AID602405 (Broad Institute, 2012).
About 350 (0.097%) of roughly 360,000 compounds were called active. No stated cut-off is given here; in the data, active means inhibition above about 16% (passing the limit was not always enough); inconclusive means no clear call, values can overlap the other calls; inactive means below that. What follows is part of a selection rich in actives, with near analogues and random picks from the rest.

Test system: UDP-N-acetylbacillosamine N-acetyltransferase PglD (Campylobacter jejuni)
Experiment: blockers of PglD enzyme activity – biochemical, DTNB colorimetric, single point, primary screen (AID 602405)
Conditions: purified PglD enzyme, DTNB colorimetric CoA detection; at 12.5 µM; stronger effect = higher value

inhibition, inactive:
COc1ccc(CNC(=O)C[C@H]2CC[C@@H]3[C@H](COc4ccc(NC(=O)C5CC5)cc4C(=O)N3C)O2)cc1 -0.548%
Cc1ccccc1-c1ccc2c(c1)O[C@H](CN(C)C)[C@H](C)CN([C@@H](C)CO)S2(=O)=O 4.9%
CCOc1ccc(OCc2ccc(C(=O)Nc3cccc(C)n3)o2)cc1 1.24%
CCOC(=O)C1CCN(CC(=O)Nc2ccc(OC)c(S(=O)(=O)N3CCCCC3)c2)CC1 2.34%
CC(C)CN(C[C@@H]1N[C@@H](CO)[C@H]1c1ccccc1)C(=O)CN(C)C 5.57%
C[C@@H]1CN([C@H](C)CO)C(=O)Cc2cc(NS(=O)(=O)c3cccs3)ccc2O[C@H]1CN(C)C(=O)Nc1ccc2c(c1)OCO2 2.77%
CCCNC(=O)C[C@@H]1C[C@@H]2c3cc(N(C)C)ccc3O[C@@H]2[C@H](CO)O1 -5.6%
CC=Cc1ccc2n(c1=O)C[C@H]1[C@H](CO)[C@@H](C(=O)NCc3ccncc3)N(Cc3cncnc3)[C@@H]21 (mixture of isomers) -1.52%
O=C(C[C@H]1C=C[C@H](NC(=O)Nc2cc(F)ccc2F)[C@H](CO)O1)Nc1ccccc1 -2.58%
COc1cccc(S(=O)(=O)N[C@H]2C=C[C@H](CC(=O)NC3Cc4ccccc4C3)O[C@@H]2CO)c1 -1.14%
O=C(c1ccccc1)N1C[C@H]2[C@@H](c3ccccc31)[C@H](CO)N2Cc1ccccc1F -1.39%
C=CCOC(=O)C1=C(C)NC(C)=C(C(=O)OCC=C)C1c1cccs1 -1.12%
C[C@H]1CCCCO[C@H](CN(C)CC2CC2)[C@@H](C)CN([C@@H](C)CO)C(=O)c2cc(NS(C)(=O)=O)ccc2O1 32%
C[C@@H]1CN([C@@H](C)CO)S(=O)(=O)c2ccc(C#Cc3cccnc3)cc2O[C@@H]1CN(C)C(=O)CN(C)C 0.034%
COc1cccc(NC(=O)N(C)C[C@H]2Oc3ncc(C4=CCCCC4)cc3C(=O)N([C@H](C)CO)C[C@H]2C)c1 10.3%
CC(C)C#Cc1ccc([C@@H]2[C@@H](CO)N3CCCCN(C(=O)c4ccc5c(c4)OCO5)C[C@H]23)cc1 -1.45%
Cc1noc(C)c1NC(=O)N(C)C[C@@H]1Oc2ccc(NC(=O)Nc3ccc4c(c3)OCO4)cc2C(=O)N([C@H](C)CO)C[C@H]1C -1.03%
CC(C)CCC(C)NC(=O)c1ccc2nccnc2c1 (stereo not drawn) -0.116%
CCCNC(=O)[C@H]1[C@H](CO)[C@H]2Cn3c(ccc(C4=CCCC4)c3=O)[C@H]2N1C(=O)CC1CC1 0.913%
COC(=O)C[C@@H]1CC[C@H]2[C@@H](COC[C@H](O)CN2C(=O)Nc2ccccc2OC)O1 -0.947%
COc1ccccc1CNC(=O)C[C@@H]1CC[C@@H]2[C@@H](COc3ccc(NC(=O)Nc4ccc(F)c(F)c4)cc3C(=O)N2C)O1 0.834%
CS(=O)(=O)Nc1ccc2c(c1)[C@H]1C[C@@H](CC(=O)NCCc3ccccc3)O[C@@H](CO)[C@H]1O2 1.04%
Cc1csc(SCC(=O)Nc2ccc(C)c(S(=O)(=O)N(C)C)c2)n1 3.71%
CC=Cc1ccc2n(c1=O)C[C@@H]1[C@@H](CO)[C@H](C(=O)N3CCCCC3)[C@H]2N1C(=O)C1CCC1 (mixture of isomers) 2.61%
C[C@@H](NC(=O)[C@H]1[C@H](CO)[C@H]2Cn3c(cccc3=O)[C@H]2N1C(=O)C1CC1)c1ccccc1 -3.9%
CC(=O)Nc1ccc(NC(=O)CCCNC(=O)c2ccc(Cl)cc2)cc1 -4.6%
Cc1ccc(S(=O)(=O)Nc2ccc3c(c2)C(=O)N([C@H](C)CO)C[C@H](C)[C@@H](CN(C)C(=O)NC(C)C)OCCCC[C@@H](C)O3)cc1 -2.85%
COc1cccc(CNC(=O)C[C@H]2CC[C@@H](NC(C)=O)[C@@H](CO)O2)c1 -2.55%
C[C@H](CO)N1C[C@H](C)[C@@H](CN(C)Cc2ccc3c(c2)OCO3)Oc2c(NC(=O)C3CCOCC3)cccc2C1=O -0.262%
COc1ccccc1C(=O)Nc1ccc(C)c(S(=O)(=O)N2CCCCC2)c1 -5.07%
Cc1ccc(S(=O)(=O)NCC[C@H]2CC[C@H](NC(=O)c3ccccn3)[C@H](CO)O2)cc1 0.367%
O=C1c2ccccc2S(=O)(=O)N1Cc1c(F)cccc1Cl -4.6%
CN1CCN(C(=O)C[C@@H]2C=C[C@@H](NS(=O)(=O)c3cccc(F)c3)[C@@H](CO)O2)CC1 -7.9%
CO[C@@H]1CN(C)C(=O)c2cc(NC(=O)C3CCC3)ccc2OC[C@H](C)N(Cc2nccs2)C[C@H]1C 0.477%
CN1C(=O)c2cc(NC(=O)c3cccc(F)c3)ccc2OC[C@@H]2O[C@H](CC(=O)N3CCc4ccccc4C3)CC[C@@H]21 -1.96%
COc1ccccc1S(=O)(=O)N1CC[C@@H]2[C@H](CO)Nc3ccc(-c4ccccc4F)cc3[C@@H]21 2.37%
C[C@@H]1CCCCO[C@@H](CN(C)S(=O)(=O)c2ccccc2)[C@H](C)CN([C@H](C)CO)C(=O)c2cc(NC(=O)CCC(F)(F)F)ccc2O1 0.918%
CN(C)/C=C1\C=C(c2ccccc2)OC1=O -0.491%

inhibition, active:
CSc1ccc(S(=O)(=O)NCc2ccc(Cl)cc2)cc1 26.5%
O=C(NCc1ccncc1)C1CCN(C(=O)c2cccc(Cl)c2)CC1 22.3%
O=C(Nc1ccc(Sc2ccc(Br)cc2)cc1)c1ccco1 20.2%
Cc1ccc(C2=C/C(=C\c3cccnc3)C(=O)O2)cc1 49.3%
COc1ccc(NC(=O)C2=NNC(=O)CC2)cc1S(=O)(=O)N1CCCCC1 25.4%
